# From PubChem BioAssay
# Sampled rows, rich in hits. Any-hit rate of the full collection: about 18%.
# TDP1 cell noCPT: qHTS for Inhibitors of human tyrosyl-DNA phosphodiesterase 1 (TDP1): qHTS in cells in absence of CPT. Potency, µM (series often up to 46.2 µM), actives largely listed as inhibitors. DT40 Tdp1-/- hTDP1 cells, no CPT, ATP luminescence, 48 h. 15% of 420,000 active; also: nearly all actives have a fitted effect of over 55% in size
#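 Seeded 400 DT40-hTDP1 cells/well (vehicle DMSO, no 20 nM CPT); pinned compounds; ≥48 hr at 37 °C; CellTiter-Glo luminescence as viability measure.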
# LDHA inh: inhibitors of human lactate dehydrogenase A; activity change, % (values are at about 110 or 230 µM); purified LDHA, NADH/diaphorase-resazurin fluorescence; stronger effect = lower value; 0.15% of 480,000 active; AID 1347041; P00338; in the data active = activity change below about -30%; inconclusive = mostly about -25% to -30%
#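 LDH5 2 nM; NADH 0.06 mM, pyruvate 0.2 mM; 200 mM Tris pH 7.4, EDTA, Tween-20; 5 min RT. Detection: diaphorase 0.133 mg/mL + resazurin 37 µM, fluorescence ex540/em590 at 0 and 20 min; normalized to enzyme-free and DMSO wells.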
# Gal4-VP16 FLuc: inhibits Gal4-VP16 luciferase reporter, ROR gamma counter-screen; Potency, µM (series often up to 53.6 µM), most hits filed as inhibitors; Drosophila S2 Gal4-VP16 UAS-luciferase, luminescence, 20 h; 3.5% of 310,000 active;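 also: Gal4-VP16 expression switched on by copper sulfate through the metallothionein promoter; nearly all actives have a fitted effect of over 50% in size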
# IL1B secr inh: inhibitors of inflammasome signaling (IL-1 beta secretion). AID 743279. 4.7% of 360,000 active. THP-1 LPS/ATP IL-1B secretion, AlphaLISA, 16 h; stronger effect = lower value. activity change, % at 57.5 µM; in the data active = activity change below about -50%; inconclusive = mostly about -30% to -49%
#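 THP-1 cells pretreated 1 hr with compounds (up to 57.5 uM final), then stimulated with LPS (250 ng/mL final) plus ATP (1.25 mM final); secreted IL-1B measured by AlphaLISA after 16 hr, decreased signal indicating inhibition.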
# TDP1 cell CPT: growth inhibition of DT40 Tdp1-/-;hTDP1 cells with camptothecin (screen for TDP1 inhibitors) | Potency, µM (doses to about 46.2 µM), hits mostly inhibitors | 12% of 420,000 active | chicken DT40 Tdp1-/-;hTDP1 cells + 20 nM CPT, ATP luminescence, 48 h | AID 686979; also: nearly all actives have a fitted effect of over 55% in size
#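 Chicken DT40 Tdp1-/- cells stably complemented with human TDP1 were seeded at 400 cells/well in medium containing 20 nM camptothecin, exposed to pin-transferred compounds, and grown at 37 °C for at least 48 hr. Viability was read as ATP luminescence.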
# RORgamma inh: inhibitors of mouse ROR gamma transcriptional activity; P51450; Drosophila S2 Gal4-RORgamma UAS-luciferase reporter, 20 h; Potency, µM (top dose mostly 53.6 µM), actives largely listed as inhibitors; 5.4% of 310,000 active; also: nearly all actives have a fitted effect of over 60% in size
# Target sequence (P51450 whole entry, looked up, the tested form may be a part): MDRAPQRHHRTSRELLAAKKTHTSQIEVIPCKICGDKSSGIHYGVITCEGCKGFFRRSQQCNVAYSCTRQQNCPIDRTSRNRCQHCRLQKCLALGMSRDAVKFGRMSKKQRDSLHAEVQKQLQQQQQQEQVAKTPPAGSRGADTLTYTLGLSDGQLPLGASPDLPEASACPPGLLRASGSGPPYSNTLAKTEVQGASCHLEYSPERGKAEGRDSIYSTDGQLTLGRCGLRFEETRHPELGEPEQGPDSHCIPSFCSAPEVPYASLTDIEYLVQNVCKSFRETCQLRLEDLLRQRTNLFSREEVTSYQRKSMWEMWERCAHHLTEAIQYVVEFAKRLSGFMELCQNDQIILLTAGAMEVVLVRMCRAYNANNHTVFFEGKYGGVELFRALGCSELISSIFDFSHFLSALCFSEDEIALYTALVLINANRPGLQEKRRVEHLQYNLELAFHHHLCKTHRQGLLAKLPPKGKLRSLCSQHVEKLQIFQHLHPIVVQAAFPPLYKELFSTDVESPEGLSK
#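 Compounds are pin-transferred onto Drosophila Schneider cells expressing a copper-inducible Gal4–ROR gamma transactivation domain fusion. After 1 hr, copper sulfate is added to 700 uM final; luciferase is read 20 hr later.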
# A number is an active result; 0 = inactive; ? = inconclusive; - = no result shown; [ ] = remark or other dose. Unless noted, calls follow the shape of the dose curve; as a rule, active = well fitted curve in the direction sought with a large enough effect; inconclusive = small, poorly fitted or top-dose-only effect, or another doubt; inactive = no such curve, though single readings can be large; an effect the other way counts as inactive or inconclusive.
SMILES,TDP1 cell noCPT,LDHA inh,Gal4-VP16 FLuc,IL1B secr inh,TDP1 cell CPT,RORgamma inh
CCNC(=S)Nc1cc(OCC)c(NC(=O)c2ccco2)cc1OCC,?,0,?,0,?,15.8µM
O=S(=O)(c1ccccc1)c1nc(-c2ccc(Cl)cc2Cl)oc1N1CCCCCC1,18µM,0,-,-,23µM,-
CC(C)Cn1c(-c2ccc(O)cc2)nc2c1c(=O)[nH]c(=O)n2Cc1ccccc1,-,0,-,-,-,-
O=C(COc1ccc(Cl)cc1[N+](=O)[O-])N/N=C/c1cccs1,29.1µM,0,0,0,0,?
Cc1nn(CC(=O)N2CCN(c3cccc(C(F)(F)F)c3)CC2)c(=O)c2cccn12,23.1µM,0,0,0,14.6µM,?
Cc1ccc(-c2csc(NC(=O)c3c(C)noc3C)n2)cc1C,13µM,0,-,0,18.4µM,-
COc1ccc2cc(CN(C)C(=O)CNC(=O)c3ccccc3F)ccc2c1,-,0,-,-,-,-
Cc1cc(C)c(C(=O)/C=C/c2ccco2)cc1C,-,0,-,-,-,-
COc1ncccc1CNC(=O)Nc1nnc(C)s1,-,0,-,-,-,-
COC(=O)CCN(C)Cc1sccc1C,-,0,-,-,-,-
CCC1CSC(Nc2cccc(C)c2)=N1 (stereo unspecified),-,0,-,-,-,-
CN(C)c1ccc(/C=C/c2ccccn2)cc1,4.47µM,0,-,-,1.41µM,-
Clc1ccc(-c2c[n+](Cc3ccc(Br)cc3)c3n2CCCCC3)cc1,2.6µM,0,11µM,-62,2.6µM,?
CCOC(=O)c1sc(NC(=O)c2cc3n(n2)C(C(F)(F)F)CC(c2cccs2)N3)c(C(=O)OCC)c1C (stereo unspecified),13µM,0,0,0,?,0
COc1ccccc1NS(=O)(=O)c1cccc(C(=O)NCC(c2ccccc2OC)N2CCCC2)c1 (stereo unspecified),?,0,-,0,?,-
CCCCCCCCN1[C@@H](CC(=O)O)c2cc(C(F)(F)F)ccc2S1(=O)=O,?,0,-,0,?,-
Cc1cccc(NC2=NC(C)(C)N=C(N)N2)c1,0.16µM,0,0,0,0.46µM,0
COc1ccc2[nH]cc(C(C(=O)O)N3CCN(Cc4cccnc4)CC3)c2c1 (stereo unspecified),-,0,-,-,-,-
CCN1/C(=C2/SC(=S)N(NC(C)=O)C2=O)Sc2ccc(Cl)cc21,18µM,0,0,0,?,0[1.91 µM]
CCn1c(CN2CCCCC2)nc2cc(NC(=O)COc3ccc(C(C)(C)C)cc3)ccc21,8.2µM,0,-,-,12µM,-
COc1ccc2c(c1)c(C(C(=O)O)N1CCN(Cc3ccncc3)CC1)cn2CCC(=O)O (stereo unspecified),-,0,-,-,-,-
O=C(Nc1cccc(NC(=O)c2ccccc2Cl)c1)c1cccc(Br)c1,?,0,-,-,?,-
CCCN(C(=O)CCc1nc(-c2ccc(C)cc2)no1)c1ccc(OCC)cc1,?,0,-,-,16µM,-
CCc1ccc2nc(N(CCCN(C)C)C(=O)c3ccc(S(=O)(=O)N4CCCc5ccccc54)cc3)sc2c1,?,0,?,-98,?,?
CCOc1ccc2nc(SCC(=O)NCc3ccco3)sc2c1,23µM,0,0,0,?,0
SMILES,TDP1 cell noCPT,LDHA inh,Gal4-VP16 FLuc,IL1B secr inh,TDP1 cell CPT,RORgamma inh
O=C(COC(=O)c1ccc2ccccc2n1)Nc1ccc(F)c(F)c1,-,0,-,-,-,-
CCc1sc(C(=O)NCCC(C)C)cc1C,-,0,-,-,-,-
C/C(=N\NC(=O)C(=O)Nc1cc(Cl)ccc1Cl)c1ccncc1,0,0,0,0,0,0
Fc1ccc2c(c1)c1n[nH]c(=S)nc1n2CCc1ccccc1,?,0,2.8µM,0,?,1.4µM
CCCC(Oc1ccc(Br)cc1)c1nc2c3cc(OC)c(OC)cc3nc(=S)n2[nH]1 (stereo unspecified),?,0,3.55µM,0,?,1.26µM
N#CCCn1cc(C(=O)CN2C(=O)NC(Cc3c[nH]c4ccccc34)C2=O)c2ccccc21 (stereo unspecified),-,0,-,-,-,-
Cc1oc2cc(OC(=O)c3ccco3)ccc2c(=O)c1-c1ccc(Br)cc1,-,-34.1,-,-,-,-
CCOc1ccc(NC(C)(CC)c2nnnn2-c2c(C)cccc2C)cc1 (stereo unspecified),-,0,-,-,-,-
O=c1[nH]c(Nc2ccccc2)nc2nccc(-c3cccs3)c12,-,0,-,-,-,-
Cc1nc(C)c(-c2ccc(SCC(=O)Nc3cccc(F)c3)nn2)s1,23µM,0,0,0,16µM,0
C=CCNC(=O)/C(C#N)=C/c1ccccc1[N+](=O)[O-],?,0,?,-62,0,0
COc1cc(/C=C/C2=Nc3ccccc3SC(C)(C)C2)ccc1O,-,0,-,-,-,-
O=C(C[C@H]1C/C=C\CC[C@@H](Cc2ccc(F)cc2)C(=O)O[C@H](c2ccccc2)CNC1=O)N[C@H](CO)Cc1ccccc1,15µM,0,-,0,18µM,-
Cc1cc(C(=O)NC2=NCCS2)cs1,0,0,?,0,0,11.2µM
Cc1ccc(C(=O)Nc2sccc2C#N)s1,-,0,-,-,-,-
Cc1cccc(COCC(Cc2ccccc2)N2CCN(C(=O)c3ccc(C(F)(F)F)cc3)CCC2=O)c1 (stereo unspecified),21µM,0,?,-76,23µM,?
CN(CC(=O)Nc1c(Cl)cccc1Cl)C(=O)c1ccccc1-c1nc2ccccc2s1,?,0,-,-53,0,-
COc1ccc(NC(=O)c2cccs2)cn1,0,0,0,0,0,0
Cn1c(N2CCCCC2)nc2c1c(=O)n(Cc1ccccc1F)c(=O)n2C,-,0,-,-,-,-
COc1ccc(NC(=O)Cn2c(SCc3ccc(C)cc3)nc3cccnc32)c(OC)c1,?,0,-,-,15µM,-
c1ccc(-c2c(-c3ccccc3)n(Cc3ccco3)c3ncnc(NCCCn4ccnc4)c23)cc1,?,0,16µM,-98,?,0
S=C(NCCc1ccccc1)Nc1ccc(Br)cn1,15µM,0,5µM,0,?,0.28µM
CC(C)Sc1nnc(-c2nn(Cc3ccccc3)c(=O)c3ccccc23)o1,-,0,-,-,-,-
Fc1ccc(-c2csc3ncnc(N4CCc5ccccc5C4)c23)cc1,?,0,0,0,16µM,?
Cc1cccc(NC(=S)NN=C2CCCC2)c1,-,0,-,-,-,-
SMILES,TDP1 cell noCPT,LDHA inh,Gal4-VP16 FLuc,IL1B secr inh,TDP1 cell CPT,RORgamma inh
COC(=O)C1=NN(C(=O)c2ccc(C)cc2)C(O)(c2ccc(Cl)cc2)C1 (stereo unspecified),0,0,0,0,0,0
CN(N=O)c1ccc(C=C2C=Cc3ccccc32)cc1,?,0,-,0,0,-
CCc1cccc2c(C(=O)C(=O)Nc3cccc(Cl)c3)c[nH]c12,-,0,-,-,-,-
COc1ccc(/C=C2\SC(=S)N(CCCC(=O)Nc3ccccn3)C2=O)cc1OC,29.1µM,0,5.01µM,0,?,4.47µM
CC1CCN(c2oc(-c3cccs3)nc2C#N)CC1,-,0,-,-,-,-
O=C(NCC1(c2ccccc2)CCCC1)c1ccc(Br)o1,23.1µM,0,0,0,?,0
